Seven compounds from PubChem BioAssay (NCI) can be followed below.

Some test systems named below: HCT-15 colon; HT29 colon; SNB-75 CNS; SNB-19 CNS; U251 CNS; PC-3 prostate; SK-MEL-5 melanoma; UACC-62 melanoma; SK-MEL-28 melanoma; SK-MEL-2 melanoma; EKVX NSCLC; SN12C renal; UO-31 renal; TK-10 renal; ACHN renal; CAKI-1 renal; A498 renal; CCRF-CEM leukemia; MOLT-4 leukemia; LOX IMVI melanoma.
Common to all, as to experiment: NCI-60 one-dose screen, 48 h (100 = growth as untreated, 0 = no growth, -100 = all killed)
Conditions in all cases: 10 µM unless noted

Each structure is given as a SMILES string. Values joined by “and” are separate entries in the source; they are usually repeats but may differ in a detail not shown here. Equal values may be shown once. This is part of a sample that, as a whole, favours compounds with a hit. Of some 83,000 tested, about 20% had one in any assay.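 Cell lines were cultured in 96-well plates, exposed to a single compound concentration, and assessed for percent growth 48 hours later.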 Unmarked numbers belong to inactive results. Active and inactive are the calls of the source. Rule for the calls: active = growth percent below 10; inactive = the rest.

For `CC1=CC(C)(C)NC(=S)N1c1ccc(Cl)cc1`, the growth in the experiment with HCT-15 colon is 96.9% and 88.8%; with HT29 colon it was 103%; with SNB-75 CNS it was 91.3% and 108%; in the experiment with SNB-19 CNS, 96.7% and 96.9%; with U251 CNS it was 98.7% and 102%; in the experiment on PC-3 prostate it was 94% and 85.1%. Besides, the growth was 100% and 103% with SK-MEL-5 melanoma; 94.6% and 84.9% with UACC-62 melanoma; 101% and 105% with SK-MEL-28 melanoma; 101% and 94.3% in the experiment on SK-MEL-2 melanoma; 91.5% and 106% with EKVX NSCLC; 95.6% and 99% in the experiment with SN12C renal. The growth is 82.2% in the experiment on UO-31 renal; 99.7% and 98.7% in the experiment on TK-10 renal; 94.7% and 99.9% in the experiment on ACHN renal; 91.6% and 97.8% with CAKI-1 renal; 104% in the experiment with A498 renal; 105% and 89.1% in the experiment on CCRF-CEM leukemia. Besides, the growth in the experiment with MOLT-4 leukemia is 95% and 96.8%.

`O=C1C=C(Nc2ccccc2)c2ncccc2C1=O`: the growth with HCT-15 colon was -68.7% (active); in the experiment on HT29 colon, -37% (active); in the experiment with SNB-75 CNS, -97.1% (active); with SNB-19 CNS, -92.8% (active); in the experiment with U251 CNS, -97.9% (active); in the experiment on PC-3 prostate, -17.7% (active). Further, the growth in the experiment on SK-MEL-5 melanoma was -97.8% (active); with UACC-62 melanoma it was -92.3% (active); in the experiment with SK-MEL-28 melanoma, -81.3% (active); in the experiment on SK-MEL-2 melanoma it was -66.8% (active); with EKVX NSCLC it was -85.3% (active); in the experiment on SN12C renal, -88.8% (active). The growth is -98.6% (active) in the experiment on UO-31 renal; -96.9% (active) with TK-10 renal; -98.3% (active) in the experiment with ACHN renal; -95.9% (active) in the experiment on CAKI-1 renal; -87.5% (active) with A498 renal; -29.9% (active) with CCRF-CEM leukemia. In the experiment with MOLT-4 leukemia, the growth is -49.6% (active).

Take `COc1ccc(-c2nnc3n(C)c(=O)c4ccccc4n23)cc1O`: the growth with HCT-15 colon is 22.9%; in the experiment on HT29 colon, 18.8%; in the experiment on SNB-75 CNS it was 9.51% (active); in the experiment with SNB-19 CNS, 24.3%; with U251 CNS, 15.1%; in the experiment on PC-3 prostate, 17.9%. For the same compound, the growth is 19% in the experiment on SK-MEL-5 melanoma; 14.2% in the experiment on UACC-62 melanoma; 39.1% with LOX IMVI melanoma; 30.3% in the experiment with SK-MEL-2 melanoma; 97.5% in the experiment with EKVX NSCLC; 30.3% in the experiment on SN12C renal. Besides, the growth with UO-31 renal is 52.7%; in the experiment with TK-10 renal it was 51.4%; in the experiment on ACHN renal it was 47.5%; in the experiment with CAKI-1 renal, 35.2%; with A498 renal, 21.6%; in the experiment on CCRF-CEM leukemia, 10.7%. Further, the growth with MOLT-4 leukemia was 32.5%.

Take `COc1ccc2nc3cc(Cl)ccc3c(NCCCNCCC(C)O)c2c1` (stereo not drawn): the growth is 2.36% (active) with HCT-15 colon; 4% (active) in the experiment with HT29 colon; -58.8% (active) in the experiment with SNB-75 CNS; -25.6% (active) with SNB-19 CNS; -41.4% (active) with U251 CNS; -50% (active) in the experiment on PC-3 prostate. Besides, the growth in the experiment with SK-MEL-5 melanoma is -96.7% (active); in the experiment with UACC-62 melanoma, -57% (active); in the experiment with SK-MEL-28 melanoma, -59.3% (active); in the experiment on SK-MEL-2 melanoma, -48.2% (active); with EKVX NSCLC it was -7.41% (active); in the experiment with SN12C renal it was -25.9% (active). Also, the growth is -28.1% (active) in the experiment with UO-31 renal; 8.67% (active) in the experiment on TK-10 renal; -1.05% (active) in the experiment on ACHN renal; -3.91% (active) in the experiment on CAKI-1 renal; -79% (active) in the experiment with A498 renal; -24% (active) with CCRF-CEM leukemia. For the same compound, in the experiment on MOLT-4 leukemia, the growth was -18.1% (active).

For the compound `CCn1cc(C(=O)NN=C2CCCC2)c(=O)c2ccc(C)nc21`, the growth with HCT-15 colon is 96.6%; in the experiment on HT29 colon it was 96.9%; in the experiment on SNB-75 CNS, 86.1%; with SNB-19 CNS, 96.6%; with U251 CNS, 96.5%; in the experiment on PC-3 prostate, 85.6%. In addition, the growth in the experiment with SK-MEL-5 melanoma is 92.8%; in the experiment with UACC-62 melanoma it was 78.6%; in the experiment with SK-MEL-28 melanoma, 90.9%; with SK-MEL-2 melanoma it was 96.5%; in the experiment with EKVX NSCLC, 88.8%; with SN12C renal, 81%. Moreover, the growth in the experiment with UO-31 renal was 81.3%; in the experiment on TK-10 renal, 100%; in the experiment with ACHN renal, 86.6%; in the experiment on CAKI-1 renal, 84.2%; in the experiment with A498 renal, 66.7%; with CCRF-CEM leukemia, 89.7%. Also, in the experiment with MOLT-4 leukemia, the growth was 100%.

For the compound `COC(=O)[C@H]1Cc2c([nH]c3ccccc23)[C@@H](c2cccs2)N1`, the growth is 102% in the experiment with HCT-15 colon; 97.1% in the experiment with HT29 colon; 83.8% in the experiment with SNB-75 CNS; 98.2% in the experiment with SNB-19 CNS; 97.7% in the experiment on U251 CNS; 100% in the experiment with PC-3 prostate. Moreover, the growth is 100% with SK-MEL-5 melanoma; 89.5% with UACC-62 melanoma; 104% in the experiment with LOX IMVI melanoma; 97.2% with SK-MEL-2 melanoma; 96.3% with EKVX NSCLC; 102% in the experiment on SN12C renal. For the same compound, the growth is 93% in the experiment with UO-31 renal; 86.7% in the experiment with TK-10 renal; 111% in the experiment with ACHN renal; 89.8% with CAKI-1 renal; 93.2% in the experiment with A498 renal; 101% with CCRF-CEM leukemia. Besides, the growth with MOLT-4 leukemia was 103%.

For `CCCCCCCCCCCCC[C@H](O)C[C@H](O)[C@H](C)N`, the growth in the experiment on HCT-15 colon was 97.8% [1.25 µM]; in the experiment on HT29 colon, 103% [1.25 µM]; in the experiment on SNB-75 CNS, 129% [1.25 µM]; with SNB-19 CNS it was 104% [1.25 µM]; in the experiment with U251 CNS it was 85.2% [1.25 µM]; with PC-3 prostate, 97% [1.25 µM]. Moreover, the growth with SK-MEL-5 melanoma is 97.6% [1.25 µM]; in the experiment with UACC-62 melanoma it was 113% [1.25 µM]; with LOX IMVI melanoma, 90.8% [1.25 µM]; in the experiment on SK-MEL-2 melanoma it was 113% [1.25 µM]; in the experiment with EKVX NSCLC it was 99.4% [1.25 µM]; in the experiment on SN12C renal it was 105% [1.25 µM]. Also, the growth in the experiment with UO-31 renal was 112% [1.25 µM]; with TK-10 renal, 137% [1.25 µM]; in the experiment on ACHN renal it was 102% [1.25 µM]; in the experiment on CAKI-1 renal, 110% [1.25 µM]; with A498 renal, 93.7% [1.25 µM]; in the experiment on CCRF-CEM leukemia, 25% [1.25 µM]. Further, the growth in the experiment on MOLT-4 leukemia was 51.7% [1.25 µM].
